Laboratory results from PubChem BioAssay AID1159580 (chemical genetic matrix, 2015).
Among all 5,500 compounds or so, about 2,000 (36%) were called active. Inconclusive results (about 18%) are left out. Rule as the data show it: active = normalized growth mostly below about 0.91 (no sharp cut-off); inconclusive = no clear call, values can overlap the other calls; inactive = mostly above about 0.92. The list shows a part of the results.

Assay: chemical genetic growth profiling, strain panel (AID 1159580);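 also: tested at 20 µM; growth read once vehicle control cultures reached saturation at 30 °C; 1 = growth at the plate median or of vehicle wells; lower values mean less growth of the strain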
Conditions: S. cerevisiae deletion strains, growth OD

Measured: normalized growth

COc1ccc2cc1Oc1ccc(cc1)C[C@H]1c3c(cc4c(c3Oc3cc5c(cc3OC)CCN(C)[C@@H]5C2)OCO4)CCN1C
inactive: locus YAL021C, strain ccr4, active compounds read low 1.01 | locus YAL026C, strain drs2, active compounds read low 1.01 | locus YAL030W, strain snc1, active compounds read low 0.989 | locus YBL061C, strain skt5, active compounds read low 1.01 | locus YBR009C, strain hhf1, active compounds read low 0.959 | locus YBR023C, strain chs3, active compounds read low 1.01 | locus YBR171W, strain sec66, active compounds read low 0.982 | locus YBR231C, strain swc5, active compounds read low 0.959 | locus YBR279W, strain paf1, active compounds read low 0.992 | locus YCL011C, strain gbp2, active compounds read low 1.01 | locus YCL016C, strain dcc1, active compounds read low 1.03 | locus YCL061C, strain MRC1, active compounds read low 0.984 | locus YCL069W, strain vba3, active compounds read low 0.969 | locus YCR088W, strain abp1, active compounds read low 0.987 | locus YDL005C, strain med2, active compounds read low 0.983 | locus YDL040C, strain nat1, active compounds read low 0.982 | locus YDR001C, strain nth1, active compounds read low 0.989 | locus YDR069C, strain doa4, active compounds read low 0.979 | locus YDR137W, strain rgp1, active compounds read low 1.1 | locus YDR159W, strain sac3, active compounds read low 0.875 | locus YDR195W, strain ref2 0.942 | locus YDR297W, strain sur2, active compounds read low 1 | locus YDR334W, strain swr1, active compounds read low 0.963 | locus YDR335W, strain msn5, active compounds read low 1.01 | locus YDR392W, strain spt3, active compounds read low 0.743 | locus YEL003W, strain gim4, active compounds read low 0.975 | locus YEL037C, strain rad23, active compounds read low 0.969 | locus YEL061C, strain CIN8 (second series), active compounds read low 0.98 | locus YER015W, strain faa2, active compounds read low 0.994 | locus YER016W, strain bim1, active compounds read low 1.06 | locus YER111C, strain swi4, active compounds read low 0.997 | locus YER155C, strain BEM2 (second series), active compounds read low 0.874 | locus YFR010W, strain ubp6, active compounds read low 0.966 | locus YGL167C, strain pmr1, active compounds read low 0.976 | locus YGL173C, strain kem1, active compounds read low 0.961 | locus YGL227W, strain vid30, active compounds read low 0.996 | locus YGL240W, strain doc1, active compounds read low 0.962 | locus YGL253W, strain hxk2, active compounds read low 1.01 | locus YHR013C, strain ard1, active compounds read low 0.964 | locus YHR027C, strain rpn1, active compounds read low 0.996 | locus YHR030C, strain SLT2, active compounds read low 1.03 | locus YHR079C, strain IRE1, active compounds read low 1.08 | locus YHR142W, strain chs7, active compounds read low 1.03 | locus YJL092W, strain hpr5, active compounds read low 0.988 | locus YJL095W, strain BCK1 (second series), active compounds read low 0.989 | locus YJL095W, strain BCK1, active compounds read low 1.03 | locus YJL115W, strain asf1, active compounds read low 0.974 | locus YJL129C, strain trk1, active compounds read low 1 | locus YJL154C, strain vps35, active compounds read low 0.986 | locus YJL164C, strain tpk1, active compounds read low 0.962 | locus YJL166W, strain qcr8, active compounds read low 0.955 | locus YJL187C, strain SWE1, active compounds read low 1.01 | locus YJR066W, strain TOR1, active compounds read low 0.987 | locus YKL160W, strain elf1, active compounds read low 1.05 | locus YKR026C, strain gcn3, active compounds read low 0.964 | locus YKR091W, strain srl3, active compounds read low 0.99 | locus YLL001W, strain dnm1, active compounds read low 0.959 | locus YLL026W, active compounds read low 0.999 | locus YLL041C, strain sdh2, active compounds read low 0.977 | locus YLR027C, strain aat2, active compounds read low 1 | locus YLR113W, strain HOG1, active compounds read low 1.07 | locus YLR221C, strain rsa3, active compounds read low 0.997 | locus YLR258W, strain gsy2, active compounds read low 1 | locus YLR262C, strain YPT6 (second series), active compounds read low 1.04 | locus YLR320W, strain mms22, active compounds read low 0.922 | locus YLR342W, strain FKS1, active compounds read low 1.02 | locus YLR357W, strain rsc2, active compounds read low 0.934 | locus YLR370C, strain arc18, active compounds read low 0.999 | locus YLR384C, strain iki3, active compounds read low 1 | locus YML120C, strain ndi1, active compounds read low 0.969 | locus YMR058W, strain fet3, active compounds read low 0.978 | locus YMR125W, strain sto1, active compounds read low 1 | locus YMR129W, active compounds read low 0.971 | locus YMR205C, strain PFK2, active compounds read low 0.973 | locus YMR231W, strain pep5, active compounds read low 0.985 | locus YNL071W, strain lat1, active compounds read low 0.982 | locus YNL183C, strain NPR1, active compounds read low 0.951 | locus YNL209W, strain ssb2, active compounds read low 0.99 | locus YNL248C, strain rpa49, active compounds read low 1.02 | locus YNL322C, strain KRE1 (second series), active compounds read low 1 | locus YNR049C, strain mso1, active compounds read low 1 | locus YOR001W, strain rrp6, active compounds read low 0.953 | locus YOR070C, strain gyp1, active compounds read low 1 | locus YOR080W, strain dia2, active compounds read low 0.977 | locus YOR083W, strain WHI5, active compounds read low 1 | locus YOR106W, strain vam3, active compounds read low 1.04 | locus YOR231W, strain MKK1, active compounds read low 1.06 | locus YOR265W, strain rbl2, active compounds read low 1 | locus YOR270C, strain vph1, active compounds read low 1.06 | locus YOR290C, strain snf2, active compounds read low 1.04 | locus YPL051W, strain arl3, active compounds read low 1.04 | locus YPL078C, strain atp4, active compounds read low 1.03 | locus YPL106C, strain sse1, active compounds read low 0.949 | locus YPL240C, strain hsp82, active compounds read low 0.985 | locus YPL256C, strain CLN2, active compounds read low 1.07
